Laboratory results taken from ChEMBL document CHEMBL4513216, “Probing the Open Global Health Chemical Diversity Library for Multistage-Active Starting Points for Next-Generation Antimalarials” (ACS Infect Dis, 2020).
The campaign covered roughly 68,000 compounds. About 2,700 (4%) showed an effect of 50% or more. This is one part of a sample in which strong results are shown more often than they occur.

system: Plasmodium berghei; experiment: Screen against P. berghei liver stage (PbLuc), transformed with Luciferase, at 2uM; assay type: functional, HepG2; conditions: tested at 2 uM

First: O=C1[C@@H]2CCN(Cc3ccncc3)C[C@@H]2OCCN1c1ccccc1
Second: Cc1ccccc1-c1cncc(C2CCN(Cc3cnn(C)c3)CC2)n1
The INHIBITION of the first is lower: 2.71% for the first, 18.22% for the second.

Compared with Cc1ccccc1-n1cnc(Cl)c1CO, Cc1ccc(Cl)cc1N1CCC(CNC(=O)Cn2cccn2)C1 (stereo not given) is lower in INHIBITION: -40.04% for the first, -48.41% for the second.

First: O=C(NC1CC1)N1CCN(c2cnccn2)CC1
Second: O=C(NC1CC1)C1CCN(c2nc3nc[nH]c(=O)c3s2)CC1
The INHIBITION of the first is lower: 11.24% for the first, 20.16% for the second.

First: O=C(CCc1ccc(C(F)(F)F)cc1)N1CCCS1(=O)=O
Second: O=C(NCC(F)(F)F)C1CSCN1S(=O)(=O)c1ccccc1F (stereo not given)
The INHIBITION of the first is lower: -24.72% for the first, 14.06% for the second.

Going from Cn1c(N2CC[C@H](O)C2)nc2cc(C(N)=O)ccc21 to Cc1cnn(CC(=O)NCC2CCN(c3cc(Cl)ccc3C)C2)c1 (stereo not given), the INHIBITION rises from 26.7% to 80.06%.

Compared with CCc1nc(CN2CCCN(C(=O)c3cnc(C)cn3)CC2)cs1, CCc1nc(CN2CCCN(C(=O)c3cc(C)on3)CC2)cs1 is lower in INHIBITION: -12.19% for the first, -24.11% for the second.

Going from CCc1nc(CN2CCCN(C(=O)C3CCOC3)CC2)cs1 (stereo not given) to CCc1nc(CN2CCCN(C(=O)C3CCOCC3)CC2)cs1, the INHIBITION falls from 56.03% to -17.37%.

First: CCc1nc(CN2CCCN(C(=O)C3CCC3)CC2)cs1
Second: CCc1nc(CN2CCCN(C(=O)CCc3ccco3)CC2)cs1
The INHIBITION of the first is lower: 23.86% for the first, 44.12% for the second.

Compared with CCc1ccc(C(=O)N2CCCN(Cc3csc(CC)n3)CC2)o1, Cc1nc(CN2CCCN(C(=O)CCc3ccco3)CC2)cs1 is lower in INHIBITION: 50.61% for the first, 11.2% for the second.

Going from Cc1nc(CN2CCN(C(=O)CCc3ccco3)CC2)cs1 to CCN1CCO[C@]2(CCC[C@H]2COCc2csc(C)n2)C1, the INHIBITION falls from 60.09% to 32.95%.

First: CN(Cc1cnn(C)c1)C(=O)C(c1ccccc1)N1CCSCC1 (stereo not given)
Second: Cn1cc(CN2CCc3c(CNC(=O)C4CC4)cncc3C2)cn1
The INHIBITION of the first is higher: 0.21% for the first, -5.13% for the second.

First: O=C(C[C@@H]1COC[C@H]2CN(Cc3ccc(F)cc3)C[C@@H]12)N1CCOCC1
Second: Cc1c(C(=O)NCCC(=O)N2CCOCC2)sc2ccc(F)cc12
The INHIBITION of the first is higher: 20.74% for the first, -6.64% for the second.

Going from O=C(NCC1CC1)[C@H]1C[C@@H]2CCN(CCc3ccccc3)C[C@H]2O1 to CCN(CC1CCCN(CCc2cccc(OC)c2)C1)C(=O)CN(C)C (stereo not given), the INHIBITION falls from 25.4% to -85.72%.

Going from CC(C)n1[nH]c(=O)c2c1NC(=O)CC2c1cccnc1 (stereo not given) to CC(C)CNc1nnc(SC(C(=O)NCc2cccnc2)C(C)C)s1 (stereo not given), the INHIBITION rises from -35.44% to -16.56%.

Going from Cc1ccccc1CC(=O)N[C@@H]1CCC[C@@H](N2CCNC(=O)C2)[C@@H]1O to Cc1ccc(C(=O)N2CCC(Oc3c(C)cccc3C)CC2)c(=O)[nH]1, the INHIBITION falls from 29.06% to -11.33%.

Compared with CCc1nc2n(n1)CC(NCc1cc(OC)c3c(c1)OCO3)CC2 (stereo not given), CCNc1cc2c(nn1)CCN(C(=O)c1ccc3c(c1)OCO3)C2 is lower in INHIBITION: 40.24% for the first, -17.37% for the second.

Compared with Cc1ccc(C(=O)N2CCC(Oc3cccc(C)c3C)CC2)c(=O)[nH]1, Cc1ccc(C)c(OC2CCN(C(=O)c3ccc(C)[nH]c3=O)CC2)c1 is higher in INHIBITION: 7.64% for the first, 54.85% for the second.

First: COc1ccc(OC2CCN(C(=O)c3ccc(C)[nH]c3=O)CC2)cc1
Second: Cc1ccc(C(=O)N2CCC(Oc3ccc(C)c(C)c3)CC2)c(=O)[nH]1
The INHIBITION of the first is higher: 11.95% for the first, -37.2% for the second.

Going from Cc1ccc(C(=O)N2CCC(Oc3ccc(F)cc3F)CC2)c(=O)[nH]1 to CN(C)S(=O)(=O)c1csc(C(=O)N2CCC(C(N)=O)CC2)c1, the INHIBITION falls from 60.31% to -0.24%.

Compared with Cc1cc(C(=O)N2CCCC2c2nc(O)cc(C(C)C)n2)on1 (stereo not given), Cc1cc(N2CCN(c3ccc(=O)[nH]n3)CC2)nc(-c2ccncc2)n1 is lower in INHIBITION: 12.21% for the first, -2.96% for the second.

First: CCN(C)C[C@@H]1CN(Cc2cnc3c(S(C)(=O)=O)cnn3c2)C[C@@H]1CO
Second: CN(C)S(=O)(=O)c1csc(C(=O)N2CCSCC2)c1
The INHIBITION of the first is lower: 10.91% for the first, 68.33% for the second.

First: CCN(CC)S(=O)(=O)c1csc(C(=O)N2CCC(C(N)=O)CC2)c1
Second: O=C(c1cscn1)N1CCC2(CCN(Cc3nccs3)C2)CC1
The INHIBITION of the first is higher: 14.27% for the first, -14.66% for the second.

Going from Cc1nc(NCCSc2nnc(C)s2)c2cccnc2n1 to CSCC[C@H](N)c1nnc(SCc2cc(C)ccc2C)o1, the INHIBITION falls from 21% to 17.15%.

Going from CN1CC2(CCN(CC3CC3)CC2)COc2ccccc2S1(=O)=O to O=C(NC1CCS(=O)(=O)c2ccccc21)c1sccc1C1CC1 (stereo not given), the INHIBITION rises from -22.64% to -10.14%.

First: O=C(CS(=O)(=O)Cc1ccccc1)NCc1ccccc1F
Second: Cc1ccc(CS(=O)(=O)CC(=O)NCc2ccccc2F)cc1
The INHIBITION of the first is higher: 50.59% for the first, 26.74% for the second.

First: NC(=O)C(Cc1ccccc1)NS(=O)(=O)Cc1ccccc1F (stereo not given)
Second: NC(=O)C(Cc1ccccc1)NS(=O)(=O)Cc1ccccc1Cl (stereo not given)
The INHIBITION of the first is higher: 53.13% for the first, -7.47% for the second.

Going from N#Cc1cccc(CS(=O)(=O)NC(Cc2ccccc2)C(N)=O)c1 (stereo not given) to O=C(CS(=O)(=O)Cc1ccc(F)cc1)NCc1ccccc1F, the INHIBITION falls from 18.29% to -54.34%.

Going from Cc1ccc(Cl)cc1N1CCC(CNC(=O)CC(F)(F)F)C1 (stereo not given) to COc1cccnc1NC(=O)c1ccc(COCC(F)(F)F)cc1, the INHIBITION falls from 42.92% to -14.46%.

Compared with CCCC1C=CCN1C(=O)c1cc(COc2ccc3c(c2)OCO3)[nH]n1 (stereo not given), CNc1cc2c(nn1)CCN(C(=O)c1ccc3c(c1)OCO3)C2 is higher in INHIBITION: 5.15% for the first, 50.18% for the second.

First: Cc1cc(C)cc(-c2cc(C3CCOC3)c(C#N)c(N)n2)c1 (stereo not given)
Second: Cc1cc(-c2cc(C3CCOC3)c(C#N)c(N)n2)ccc1Cl (stereo not given)
The INHIBITION of the first is higher: 59.27% for the first, 21.33% for the second.

Compared with COc1ccc(-c2cc(C3CCOC3)c(C#N)c(N)n2)cn1 (stereo not given), CNc1cc2c(nn1)CCN(C(=O)c1ccc3c(c1)CCC3)C2 is higher in INHIBITION: 7.64% for the first, 29.12% for the second.

First: COc1ccc(C)cc1Nc1nc2c(C)nn(C)c2c(=O)n1C
Second: Cc1ccsc1C(=O)NC1CCS(=O)(=O)c2ccccc21 (stereo not given)
The INHIBITION of the first is lower: -103.52% for the first, -15.77% for the second.

With O=C(NC1CCS(=O)(=O)c2ccccc21)c1cccs1 (stereo not given) the INHIBITION was 79.83%.
